This note sets out measurements from article PMC11024108.

For this test, the target named is T1, Monocarboxylate transporter 1 (UniProt P53985).
T1 sequence: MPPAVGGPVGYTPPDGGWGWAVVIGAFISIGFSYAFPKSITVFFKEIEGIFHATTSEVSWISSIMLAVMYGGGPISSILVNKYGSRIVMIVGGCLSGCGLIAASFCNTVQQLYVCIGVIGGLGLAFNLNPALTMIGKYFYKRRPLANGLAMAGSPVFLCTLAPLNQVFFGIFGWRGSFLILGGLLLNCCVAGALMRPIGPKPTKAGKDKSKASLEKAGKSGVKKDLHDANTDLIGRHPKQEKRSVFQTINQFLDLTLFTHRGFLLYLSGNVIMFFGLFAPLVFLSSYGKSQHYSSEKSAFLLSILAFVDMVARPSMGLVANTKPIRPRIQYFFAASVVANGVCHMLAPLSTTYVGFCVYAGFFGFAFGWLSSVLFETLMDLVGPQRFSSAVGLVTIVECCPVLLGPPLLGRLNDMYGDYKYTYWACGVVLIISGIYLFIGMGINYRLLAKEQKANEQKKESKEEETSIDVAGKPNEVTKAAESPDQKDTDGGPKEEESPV
The experiment in a line: cross-link between two proteins; cross-linking mass spectrometry.

In the case of “Sodium/potassium-transporting ATPase subunit alpha-1, P05023”, the “listed as a hit” value is listed as “yes”.
